Data published in PubChem BioAssay.
Calls of active or inactive are those of the source.

Experiment: S. pombe growth modifiers, basal conditions – strain 972, OD600, 24 h, no modulator, primary screen (AID 1090);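 further: basal condition with compound alone and no growth modifier present; test concentration not given here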
Conditions: S. pombe 972 growth, higher = more signal, called active from +8 up or from −8 down

SMILES	z-score
CC[C@@H]1C=C(C(=O)O)[C@H](c2ccc(C)cc2)N1S(=O)(=O)c1ccc(C)cc1	0.992 (inactive)
COCC(=C=CC[C@@H](O)c1ccc(OCCO)cc1)C[C@@H](O)c1ccccn1	-1.13 (inactive)
C=CCN1Cc2ccccc2[C@@H]2OC(c3ccc(OCCCO)cc3)=N[C@]2(CCS(=O)(=O)c2ccccc2)C1=O	1.45 (inactive)
COc1cc(OC)c(C(O)C2C=CC3C(=O)NC(=O)C3N2Nc2ccccn2)cc1Br (stereo unspecified)	-0.289 (inactive)
COC(=O)[C@H](Cc1ccccc1)N[C@H](/C=C/C1CC1)[C@@H](O)Cc1ccccc1	-5.75 (inactive)
O=C1C2C=CC(C(O)c3ccc4c(c3)OCO4)N(Nc3ccc([N+](=O)[O-])cc3)C2C(=O)N1c1ccccc1 (stereo unspecified)	0.484 (inactive)
CC(C)CNC(=O)[C@@]1(Cc2ccccc2I)c2ccccc2C(=O)N(Cc2ccccc2C(F)(F)F)[C@H]1c1ccc(CO)cc1	-0.0802 (inactive)
COc1cc2c(cc1O)C(c1cccs1)N(Cc1cccc(OC(F)(F)F)c1)CC2 (stereo unspecified)	-8.15 (active)
C=C(/C(=C/C[C@H](OC(=O)c1ccncc1)c1ccc(OCCO)cc1)c1cc(C(=O)OC)ccc1OC)C(C)C	-1.26 (inactive)
CC1CC/C=C\[C@H]2OC34C=CCN(Cc5ccccc5)C(=O)[C@H]3N(C(C)CO)C(=O)[C@@H]4C2C(=O)O1 (stereo partly specified)	-1.48 (inactive)
CCOC(=O)C[C@H]1[C@H](OC(=O)c2ccc(-c3ccccc3)cc2)[C@@H](NC(=O)c2ccccc2)c2cc(OCCCO)ccc2N1C(=O)Cc1ccc(OC)cc1	-0.414 (inactive)
COc1ccc(NN2C(C(O)c3ccc(N(C)C)cc3)C=CC3C(=O)N(C4CCCCC4)C(=O)C32)cc1 (stereo unspecified)	0.594 (inactive)
NC(=O)[C@@H]1[C@H]2C(=O)O[C@H](c3ccccc3)[C@H](c3ccccc3)N2[C@H](c2ccc(O)cc2)[C@@]12C(=O)Nc1ccc(C#CC3=CCCCC3)cc12	1.4 (inactive)
C=CCC(OC(C)=O)[C@@H]1[C@@H](N(Cc2ccc(-c3cccc(C(F)(F)F)c3)o2)C(=O)c2cccc3ccccc23)c2cc(OCCCO)ccc2N1C(=O)Cc1ccc2ccccc2c1 (stereo partly specified)	-0.463 (inactive)
O=C1O[C@@H](c2ccccc2)[C@@H](c2ccccc2)N2[C@@H](c3ccccc3OCCO)[C@]3(C(=O)Nc4ccccc43)[C@@H](C(=O)O)[C@H]12	-1.1 (inactive)
O=C1OCCC/C=C\[C@H]2OC34C=CCN(c5ccc6ccccc6c5)C(=O)[C@H]3N(CCCCCO)C(=O)[C@@H]4C12 (stereo partly specified)	-1.52 (inactive)
Cc1ccc(S[C@]2(C(=O)NCC(C)C)CC(=O)N(Cc3cc(C(F)(F)F)cc(C(F)(F)F)c3)[C@@H]2c2ccc(CO)cc2)cc1	-0.924 (inactive)
COc1ccc([C@H]2C[C@H]3C(I)=C[C@@H]2C(=O)[C@]32CO2)cc1	-15.3 (active)

SMILES	z-score
C=CCNC(=O)[C@@H]1[C@H]2C(=O)O[C@H](c3ccccc3)[C@H](c3ccccc3)N2[C@H](c2ccc(OCCO)cc2)[C@@]12C(=O)N(C(=O)OCCOC)c1ccc(C#CCC(C(=O)OC)C(=O)OC)cc12	0.552 (inactive)
COc1ccc([Si](C)(C)[C@H]2[C@H](CCO)O[C@@]3(C(=O)N(Cc4ccccc4)c4ccc(N5CCCCC5=O)cc43)[C@@H]2C)cc1	-0.158 (inactive)
C[N+](C)(C)CCCC[C@@H]1NC(=O)[C@@H]2C[C@H](C(=O)NCCCCCN)[C@H](c3ccc(O)cc3)N2C1=O	-1.1 (inactive)
O=C1C2C=CC(C(O)c3ccc(-c4ccccc4)s3)N(Nc3ccccc3)C2C(=O)N1c1ccccc1 (stereo unspecified)	1.63 (inactive)
COc1ccc(C(=O)Nc2cccc(CN3C(=O)[C@]4(O[C@H](CCn5cc(CCO)nn5)[C@@H]([Si](C)(C)c5ccc(OC)cc5)[C@@H]4C)c4ccccc43)c2)cc1	-14.9 (active)
COC(=O)[C@@]1(Cc2ccccc2)[C@H]2c3cc(C(=O)N4CCCC4)n(Cc4ccc(O)c(OC)c4)c3C[C@H]2CN1C(=O)c1ccccc1	0.943 (inactive)
O=C(NCCN1CCOCC1)[C@@H]1c2ccccc2C(=O)N(Cc2cc(C(F)(F)F)cc(C(F)(F)F)c2)[C@H]1c1ccc(CO)cc1	-0.091 (inactive)
O=C1C2C=CC(C(O)c3cc(C(F)(F)F)cc(C(F)(F)F)c3)N(Nc3ccccc3)C2C(=O)N1c1ccccc1 (stereo unspecified)	-0.158 (inactive)
O=C1OCC=C[C@H]2OC34C=CCN(CCN5CCOCC5)C(=O)[C@H]3N(CCO)C(=O)[C@@H]4[C@@H]12 (stereo partly specified)	-0.537 (inactive)
CCCCCCc1nc(-c2ccc(-c3ccc(Cl)c(Cl)c3)o2)cc2c1[Si](C(C)C)(C(C)C)O[C@H]2c1ccccc1	-0.45 (inactive)
O=C1C2C=CC(C(O)c3c(F)cccc3Cl)N(Nc3ccccc3F)C2C(=O)N1c1ccccc1 (stereo unspecified)	1.03 (inactive)
COc1ccc(C(O)C2C=CC3C(=O)N(C)C(=O)C3N2NC(=O)OC(C)(C)C)c2ccccc12 (stereo unspecified)	1.64 (inactive)
OCC1C=C(/C=C/c2ccccc2)CN1Cc1ccccc1Br (stereo unspecified)	-11.3 (active)
CN1C(=O)C2C=CC(C(O)c3ccc(F)cc3)N(N(c3ccccc3)c3ccccc3)C2C1=O (stereo unspecified)	0.91 (inactive)
CC(=CC1CCCCC1)[C@@H](NC(=O)c1cccnc1)c1ccc(-c2ccccc2)cc1	0.92 (inactive)
CCN(CC)c1ccc(N2CC=CC34O[C@@H]5C=CCOC(=O)[C@@H]5[C@H]3C(=O)N(CCCCCCO)[C@@H]4C2=O)cc1 (stereo partly specified)	-0.53 (inactive)
C=C(CCCC)/C(=C/C[C@H](OC(=O)c1ccncc1)c1ccc(OCCO)cc1)c1cc(C(=O)OC)ccc1OC	-0.78 (inactive)
COCCOC(=O)N1C(=O)[C@@]2(c3cc(C#CC4(O)CCCCCC4)ccc31)[C@H](c1ccccc1OCCO)N1[C@H](c3ccccc3)[C@H](c3ccccc3)OC(=O)[C@H]1[C@@H]2C(=O)N1CCc2cc(OC)c(OC)cc2C1	2.71 (inactive)
